Test results: PubChem BioAssay (NCI)
This is part of a sample that, as a whole, favours compounds with a hit. Of some 79,000 tested, about 15% had one in any assay. Active and inactive are the calls of the source. Cut-off read from the data, not from the text of the source: active = growth inhibition above about 70%; inactive = the rest.

Experiments:
[1] = NCI Yeast Anticancer Drug Screen. Data for the wt1 strain (AID 149);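 note: 0% = growth of vehicle-treated wt1 cultures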; settings: S. cerevisiae wt1 strain (SPY 50644) growth inhibition, stronger effect = higher value
Summary of the method: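 Each compound is tested on wt1 yeast and the loss of growth versus vehicle gives the inhibition value.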

[2] = NCI Yeast Anticancer Drug Screen. Data for the rad50EPP+ strain (AID 151);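 note: 0% = growth of vehicle-treated control cultures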; settings: S. cerevisiae rad50 mutant strain, stronger effect = higher value
Summary of the method: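 Strain rad50EPP+; compound exposure; % growth inhibition vs vehicle.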

[3] = NCI Yeast Anticancer Drug Screen. Data for the mgt1 strain (AID 153); settings: S. cerevisiae mgt1 mutant growth inhibition, stronger effect = higher value
Summary of the method: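 Read-out: yeast growth inhibition vs vehicle control. Strain mgt1, drawn from a panel altered in DNA damage repair or cell cycle control.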

[4] = NCI Yeast Anticancer Drug Screen. Data for the rad50 strain (AID 155);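 note: 0% = growth of vehicle-only cultures of the same strain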; settings: S. cerevisiae rad50 strain growth inhibition, stronger effect = higher value
Summary of the method: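 Vehicle-treated cultures provide the reference for the growth inhibition reported for compound-exposed, repair-deficient yeast.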

[5] = NCI Yeast Anticancer Drug Screen. Data for the mec2-1 strain (AID 157); settings: S. cerevisiae mec2-1 strain, stronger effect = higher value
Summary of the method: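 Cells of the genetically defined mec2-1 yeast strain are incubated with test compound. Inhibition of growth is calculated against vehicle-treated controls.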

[6] = NCI Yeast Anticancer Drug Screen. Data for the rad14 strain (AID 159);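 note: 0% = growth of vehicle-treated control cultures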; settings: S. cerevisiae rad14 strain growth inhibition, stronger effect = higher value
Summary of the method: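 Inhibition of growth is reported for a repair-deficient yeast mutant following compound treatment, calculated relative to cultures that received vehicle.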

[7] = NCI Yeast Anticancer Drug Screen. Data for the sgs1 mgt1 strain (AID 161);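 note: 0% = growth of cultures given vehicle only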; settings: S. cerevisiae sgs1 mgt1 strain, stronger effect = higher value
Summary of the method: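 Inhibition of yeast growth, normalised to vehicle-treated controls, is reported for a strain bearing genetic alterations in DNA damage repair.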

[8] = NCI Yeast Anticancer Drug Screen. Data for the CLN2oe strain (AID 163);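 note: 0% = growth of vehicle-only control cultures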; settings: S. cerevisiae CLN2oe strain, stronger effect = higher value
Summary of the method: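 Strain altered in cell-cycle control, incubated with compound; growth compared to solvent-treated controls.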

[9] = NCI Yeast Anticancer Drug Screen. Data for the cln2 rad14 strain (AID 165);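 note: 0% = growth equal to vehicle treated cultures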; settings: S. cerevisiae cln2 rad14 strain, stronger effect = higher value
Summary of the method: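 The screen exposed genetically defined yeast (cln2 rad14) to test compounds and scored growth inhibition relative to vehicle-treated controls.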

[10] = NCI Yeast Anticancer Drug Screen. Data for the bub3 strain (AID 167); settings: S. cerevisiae bub3 mutant strain, stronger effect = higher value
Summary of the method: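 Mutant yeast screening strain plus compound; vehicle-treated cultures serve as the 0% inhibition reference.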

[11] = NCI Yeast Anticancer Drug Screen. Data for the wt2 strain (AID 169); settings: S. cerevisiae wt2 strain growth inhibition, stronger effect = higher value
Summary of the method: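 Steps: yeast strain treated with compound; growth recorded; inhibition calculated relative to cultures given vehicle alone.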

[12] = NCI Yeast Anticancer Drug Screen. Data for the mlh1 strain (AID 171);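 note: 0% = growth of vehicle-treated control cultures of the same strain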; settings: S. cerevisiae mlh1 strain growth inhibition, stronger effect = higher value
Summary of the method: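 Yeast screen: mutant strain plus compound, growth scored against vehicle control wells.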

[13] = NCI Yeast Anticancer Drug Screen. Data for the sgs1 strain (AID 173);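 note: 0% = growth of vehicle-only control cultures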; settings: S. cerevisiae sgs1 mutant, stronger effect = higher value
Summary of the method: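 Inhibition of yeast growth served as the measure. The mutant strain was treated with each compound, and growth was normalised to cultures receiving vehicle alone.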

[14] = NCI Yeast Anticancer Drug Screen. Data for the mlh1 rad18 strain (AID 175); settings: S. cerevisiae mlh1 rad18 strain growth inhibition, stronger effect = higher value
Summary of the method: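 Compound-treated yeast growth, normalised to vehicle controls. Strain bears defined DNA repair mutations.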

[15] = NCI Yeast Anticancer Drug Screen. Data for the rad18 strain (AID 177); settings: S. cerevisiae rad18 mutant growth inhibition, stronger effect = higher value
Summary of the method: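 Inhibition values reflect reduced yeast growth compared with vehicle-treated controls, using a strain engineered with a DNA damage repair defect.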

[16] = at 5.0 µM (retest, dose inferred, filed as 0.5)
[17] = at 50.0 µM (retest, dose inferred, filed as 5.0)

Measured: growth inhibition

CCOC(=O)C(NC(=O)c1ccccc1)[CH](c1ccccc1)[Sn]([c]1ccccc1)([c]1ccccc1)[c]1ccccc1 (stereo unspecified)
active: [1]; at 100.0 µM 93% | [3]; at 100.0 µM 95% | [4]; [17] 73% | [4]; at 50.0 µM 95.7% | [4]; at 100.0 µM 92% | [5]; at 50.0 µM 97.8% | [5]; at 100.0 µM 95% | [6]; at 100.0 µM 95% | [7]; at 50.0 µM 97.3% | [8]; at 100.0 µM 95% | [9]; at 50.0 µM 93.7% | [10]; at 50.0 µM 98.7% | [10]; at 100.0 µM 94% | [11]; at 100.0 µM 96% | [12]; at 100.0 µM 96% | [13]; at 100.0 µM 94% | [14]; [17] 79% | [14]; at 50.0 µM 98% | [15]; at 100.0 µM 94%
inactive: [1]; at 1.2 µM -81% | [1]; at 3.7 µM 0% | [1]; at 11.0 µM 0% | [1]; at 33.0 µM 11% | [2]; at 1.2 µM -2% | [2]; at 3.7 µM 2% | [2]; at 11.0 µM 3% | [2]; at 33.0 µM 3% | [2]; at 100.0 µM -6% | [3]; at 1.2 µM -1% | [3]; at 3.7 µM 2% | [3]; at 11.0 µM 2% | [3]; at 33.0 µM 17% | [4]; at 1.2 µM 0% | [4]; at 3.7 µM 3% | [4]; [16] -4% | [4]; at 11.0 µM 4% | [4]; at 33.0 µM 21% | [5]; at 1.2 µM 0% | [5]; at 3.7 µM 1% | [5]; [16] -3% | [5]; at 11.0 µM 1% | [5]; at 33.0 µM 17% | [5]; [17] 40% | [6]; at 1.2 µM 2% | [6]; at 3.7 µM 2% | [6]; at 11.0 µM 4% | [6]; at 33.0 µM 17% | [7]; [16] -4% | [7]; [17] 36% | [8]; at 1.2 µM -5% | [8]; at 3.7 µM -11% | [8]; at 11.0 µM -15% | [8]; at 33.0 µM -6% | [9]; [16] -7% | [9]; [17] 19% | [10]; at 1.2 µM -7% | [10]; at 3.7 µM -4% | [10]; [16] -11% | [10]; at 11.0 µM -6% | [10]; at 33.0 µM 10% | [10]; [17] 59% | [11]; at 1.2 µM -3% | [11]; at 3.7 µM -2% | [11]; at 11.0 µM -1% | [11]; at 33.0 µM 35% | [12]; at 1.2 µM 0% | [12]; at 3.7 µM 0% | [12]; at 11.0 µM 0% | [12]; at 33.0 µM 17% | [13]; at 1.2 µM 1% | [13]; at 3.7 µM 4% | [13]; at 11.0 µM 4% | [13]; at 33.0 µM 34% | [14]; [16] -5% | [15]; at 1.2 µM -1% | [15]; at 3.7 µM 5% | [15]; at 11.0 µM 0% | [15]; at 33.0 µM 45%

Cc1nc2ccc(NCCN(C)C)c3c(=O)c4ccccc4n1c23
active: [4]; at 11.0 µM 75% | [4]; at 33.0 µM 89% | [4]; [17] 79% | [4]; at 100.0 µM 92% | [14]; at 50.0 µM 78.9%
inactive: [1]; at 1.2 µM 26% | [1]; at 3.7 µM 25% | [1]; at 11.0 µM 37% | [1]; at 33.0 µM 31% | [1]; at 100.0 µM 26% | [2]; at 1.2 µM 26% | [2]; at 3.7 µM 11% | [2]; at 11.0 µM 40% | [2]; at 33.0 µM 55% | [2]; at 100.0 µM 65% | [3]; at 1.2 µM 27% | [3]; at 3.7 µM 31% | [3]; at 11.0 µM 33% | [3]; at 33.0 µM 27% | [3]; at 100.0 µM 38% | [4]; at 1.2 µM 43% | [4]; at 3.7 µM 50% | [4]; [16] 28% | [4]; at 50.0 µM -1.8% | [5]; at 1.2 µM 25% | [5]; at 3.7 µM 30% | [5]; [16] 16% | [5]; at 11.0 µM 41% | [5]; at 33.0 µM 42% | [5]; [17] 25% | [5]; at 50.0 µM 6.95% | [5]; at 100.0 µM 37% | [6]; at 1.2 µM 6% | [6]; at 3.7 µM 11% | [6]; at 11.0 µM 6% | [6]; at 33.0 µM 12% | [6]; at 100.0 µM 20% | [7]; [16] 1% | [7]; [17] 15% | [7]; at 50.0 µM -6.05% | [8]; at 1.2 µM 5% | [8]; at 3.7 µM 22% | [8]; at 11.0 µM 20% | [8]; at 33.0 µM -2% | [8]; at 100.0 µM 19% | [9]; [16] 10% | [9]; [17] 25% | [9]; at 50.0 µM 10.2% | [10]; at 1.2 µM 5% | [10]; at 3.7 µM 4% | [10]; [16] -10% | [10]; at 11.0 µM 9% | [10]; at 33.0 µM 11% | [10]; [17] 21% | [10]; at 50.0 µM -2.7% | [10]; at 100.0 µM 9% | [11]; at 1.2 µM -32% | [11]; at 3.7 µM -38% | [11]; at 11.0 µM -43% | [11]; at 33.0 µM -39% | [11]; at 100.0 µM -19% | [12]; at 1.2 µM 27% | [12]; at 3.7 µM 31% | [12]; at 11.0 µM 33% | [12]; at 33.0 µM 27% | [12]; at 100.0 µM 38% | [13]; at 1.2 µM 23% | [13]; at 3.7 µM 33% | [13]; at 11.0 µM 24% | [13]; at 33.0 µM 24% | [13]; at 100.0 µM 35% | [14]; [16] 11% | [14]; [17] 43% | [15]; at 1.2 µM 8% | [15]; at 3.7 µM 23% | [15]; at 11.0 µM 29% | [15]; at 33.0 µM 39% | [15]; at 100.0 µM 51%
